The first experiment has as its target RAB3GAP2. Nature of the experiment: pooled miR-30 sensor sort-seq; sequence = guide strand. The following applies: shRNA.
As for TATGAGACAATCCTCCAGCTGT, the sensor-assay potency score (higher = more potent) was -0.612.

Turning to TTCTGTGGGATCTTTGACCTTT, the sensor-assay potency score (higher = more potent) amounted to 0.671.

Turning to TTCAAGTGTTCTATTGACCTAA, the sensor-assay potency score (higher = more potent) amounted to 0.6.

For the sequence TAAAACACAATCTTGGAGCCAG, the sensor-assay potency score (higher = more potent) worked out at 0.291.

On to TTTGCTGTGAAGCAGAGTCTGA, for which the sensor-assay potency score (higher = more potent) was -0.886.

Turning to TTGACTGACAGACTCATAGAGT, the sensor-assay potency score (higher = more potent) was -0.525.

For TTACAGGCAACACACCATCTTT, the sensor-assay potency score (higher = more potent) is -1.36.

Regarding TTAATTGACTGACAGACTCATA, the sensor-assay potency score (higher = more potent) is -0.923.

For the sequence TTTATTCCACTGAACAACGTAC, the sensor-assay potency score (higher = more potent) was -0.27.

For the sequence TTATTTACTAGTTTAGCTGTTG, the sensor-assay potency score (higher = more potent) is 0.0265.

On to TTCAGTGTTTTGAAGGTCCTGG, for which the sensor-assay potency score (higher = more potent) was -0.334.

In the next experiment the target is RABGEF1. The description is as above. The following applies: shRNA.
For the sequence TTATACATTTGCTTGACGCCTA, the sensor-assay potency score (higher = more potent) turned out to be 0.54.

The sequence TTGAATGGCAAGATCTTTCTTC had a sensor-assay potency score (higher = more potent) of 0.743.

Regarding TTTCAGAGTCAATAGCTGCTAA, the sensor-assay potency score (higher = more potent) was -0.257.

Sequence TTAGTTACATTCTAGATCCCAA registered a sensor-assay potency score (higher = more potent) of 0.187.

Turning to TTCTTTTCTTCAAACTTGGAGA, the sensor-assay potency score (higher = more potent) is -0.783.

The values are drawn from the OligoGym collection.
Further: reference of the scale not given here.
